VCAM1 TNFa pot: TNF alpha stimulated VCAM1 expression potentiation; HUVEC TNFa-stimulated VCAM-1 immunofluorescence, high-content imaging; scaled per plate to unstimulated/TNFa-only wells; activation, % at 2 µM; actives 0.19% (n = 93,000);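 active = activation above the screen mean plus 3 SD, with well images confirming the hit on visual review, cut at about 28% in these data, passing the limit was not always enough; inconclusive = activation above that limit but images do not confirm it; inactive = activation not above that limit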;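 note: signal is the number of cytoplasmic VCAM-1 stained grains per positive cell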
VCAM1 pot conf: potentiators of TNFa-induced VCAM1 expression, confirmation, imaging, HUVEC, triplicate retest; shares compounds with VCAM1 TNFa pot; activation, % at 2 µM; HUVEC TNFa-stimulated VCAM-1 immunofluorescence imaging; 230 tested, under 10 active;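 active = activation above 30% in triplicate retests at 2 µM, then confirmed by visual review of the well images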;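 note: scaled per plate between unstimulated and TNFa-stimulated DMSO control wells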
* = called active by the depositor. Many of the other results were omitted from the sample, so hits are more common in it than they were.

COc1cccc(-c2cc(N)nn2C(=O)Nc2ccc(Cl)cc2)c1 was read as VCAM1 TNFa pot -8.4.
`Cn1c(NCc2c[nH]c3ccccc23)nc2ccccc21` gave VCAM1 TNFa pot -57.5.
Screening O=C1C=C(O)CC(c2ccc(Cl)c(Cl)c2)C1 (stereo not given) returned VCAM1 TNFa pot inconclusive and VCAM1 pot conf -1.4.
`O=C(NCCc1ccccc1F)[C@@H]1CSC2c3ccccc3C(=O)N21` (stereo not given in full) gave VCAM1 TNFa pot 0.9.
`Cc1ccc(-c2nn(-c3ccccc3)cc2C2CC(c3cccs3)=NN2C(=O)CCCC(=O)O)cc1` (stereo not given) gave VCAM1 TNFa pot 30.5* and VCAM1 pot conf -10.7.
CCn1cc(Br)c(C(=O)N2CCN(c3ccccc3)CC2)n1 was read as VCAM1 TNFa pot 33.7.
`Cn1c(=O)[nH]c2sc3c(c2c1=O)CC(C)(C)OC3` gave VCAM1 TNFa pot 7.4.
`Cc1ccc(C(C(=O)NC2CCCCC2)N(Cc2ccco2)C(=O)Cc2c[nH]c3ccccc23)o1` (stereo not given) gave VCAM1 TNFa pot 4.4.
O=C(c1ccc(-c2ccccc2)cc1)N1CCN(c2ncccn2)CC1 was read as VCAM1 TNFa pot inconclusive and VCAM1 pot conf -4.3.
For O=C(Nc1ccc(-c2cc3ccccc3oc2=O)c(Cl)c1)c1cccnc1 the results were VCAM1 TNFa pot -8.2.
`CCn1cc(C(=O)NCc2ccco2)c2cc(OC)c(OC)cc2c1=O` gave VCAM1 TNFa pot inconclusive and VCAM1 pot conf -9.7.
Screening CN(C)C(CNc1nnnn1-c1ccccc1)c1ccco1 (stereo not given) returned VCAM1 TNFa pot inconclusive and VCAM1 pot conf -5.8.
O=C(OCCCN=C1NS(=O)(=O)c2ccccc21)C1CC(=O)N(c2ccc(Cl)cc2)C1 (stereo not given) was read as VCAM1 TNFa pot 5.4.
CCOC(=O)c1cc2cc3ccccc3cc2[nH]1 was read as VCAM1 TNFa pot 21.7.
Screening Cc1cc2nc(-c3ccc(NC(=O)C(C)C)cc3)oc2cc1C returned VCAM1 TNFa pot 58.0* and VCAM1 pot conf -2.6.
For N#Cc1nc(-c2ccc(OCc3ccccc3)cc2)oc1N1CCOCC1 the results were VCAM1 TNFa pot -1.0.
For c1ccc(OCCOCCSc2ncccn2)cc1 the results were VCAM1 TNFa pot -6.9.
Screening COCCn1c(=S)[nH]c2ncccc2c1=O returned VCAM1 TNFa pot inconclusive and VCAM1 pot conf -13.8.
For O=C(CC(=O)NN=C1CCCC1)NCCc1ccccc1 the results were VCAM1 TNFa pot -10.0.
`CCCCCC(=O)N1CCN(CCN=CC2=C(O)CC(c3cccs3)CC2=O)CC1` (stereo not given) gave VCAM1 TNFa pot -15.8.
`C=CCc1cccc2cc(C(=O)N3CCN(C(=O)c4ccco4)CC3)c(=O)oc12` gave VCAM1 TNFa pot -2.8.
Screening COc1ccccc1C(=O)Nc1ccc2c(c1)nc(CN1CCN(C(C)=O)CC1)n2C returned VCAM1 TNFa pot -90.2.
For CC(C)(C)NC(=O)Cn1c(SCC(N)=O)nc2ccccc21 the results were VCAM1 TNFa pot -1.0.
Screening COC(=O)Nc1c(C)nn(Cc2ccccc2C)c1C returned VCAM1 TNFa pot 15.5.
For COc1ccccc1C(=O)Nc1cccc(SC)c1 the results were VCAM1 TNFa pot 50.6* and VCAM1 pot conf -4.0.
CCCCN(CCCNC(=O)c1c(C)cc(=O)oc1C)c1ccccc1 was read as VCAM1 TNFa pot 39.5* and VCAM1 pot conf -5.7.
For COC(=O)NNC(=O)c1ccccc1C the results were VCAM1 TNFa pot 6.2.
Screening CCN(CC)c1ccc(C2CC(=O)Nc3cc(OC)c(OC)cc32)cc1 (stereo not given) returned VCAM1 TNFa pot -24.0.
`Cc1cc(C)n(-c2nc(-c3cccc(Cl)c3)cs2)n1` gave VCAM1 TNFa pot -89.9.
O=C(Nc1ccc(Cl)cn1)C1CCCN1S(=O)(=O)c1cccc2ccccc12 (stereo not given) was read as VCAM1 TNFa pot 31.2* and VCAM1 pot conf -11.9.
For C=CCNc1sc(C(=O)C2CC2)c(N)c1C#N the results were VCAM1 TNFa pot 30.1* and VCAM1 pot conf -7.6.
Cc1ccc(-c2nnc(SCC(=O)CC(=O)Nc3ccccc3)n2C)cc1 was read as VCAM1 TNFa pot 4.7.
For Cc1ccc(OCC(=O)NCc2ccco2)cc1C the results were VCAM1 TNFa pot -16.3.
Screening CC(C)(C)OC(=O)N1CC(O)CC1C(=O)OCC(=O)c1ccccc1 (stereo not given) returned VCAM1 TNFa pot 21.3.
Cc1cc(C)c(OCC(=O)Nc2cccc(O)c2)cc1C was read as VCAM1 TNFa pot 26.5.
For COc1cccc(NC(=O)c2ccn(C)n2)c1 the results were VCAM1 TNFa pot -7.0.
Screening COc1ccc(-c2cc(C(=O)Nc3cc(C)n(Cc4ccc(Cl)cc4)n3)no2)cc1OC returned VCAM1 TNFa pot -51.5.
COc1ccc2c(c1)c1c(n2C(C)=O)C(OC(C)=O)=NCC1 was read as VCAM1 TNFa pot -5.6.
Screening COc1ccc(CN(CC(=O)NCC2CCCO2)C(=O)CNS(=O)(=O)c2ccc(C)cc2)cc1 (stereo not given) returned VCAM1 TNFa pot 18.0.
Screening COc1cccc(C2CC(=O)NC3=C2C(=O)CCC3)c1 (stereo not given) returned VCAM1 TNFa pot 6.6.
For CC1=Nc2ccc(C)cc2N(Cc2ccccc2)C(=O)C1 the results were VCAM1 TNFa pot -4.4.
CCOC(=O)/C(=C\c1cccnc1)C(=O)c1cc(C(C)=O)c(Nc2ccccc2)s1 was read as VCAM1 TNFa pot -53.9.
For Cc1ccc(N(CC(=O)NCc2ccc3c(c2)OCO3)S(C)(=O)=O)cc1 the results were VCAM1 TNFa pot 7.6.
`O=C(CN1C(=O)NC2(CCCCCCC2)C1=O)N1CCOCC1` gave VCAM1 TNFa pot -8.4.
`O=C(c1ccc2c(c1)[nH]c(=S)n1c3ccccc3nc21)N1CCN(c2ncccn2)CC1` gave VCAM1 TNFa pot -1.0.
Screening Cn1c(=O)n(CCc2ccccc2)c(=O)c2c1nc1n2CCN1Cc1ccco1 returned VCAM1 TNFa pot -0.2.
Cc1ccc(-n2nc3c(c2NC(=O)c2c(-c4ccccc4Cl)noc2C)CSC3)cc1 was read as VCAM1 TNFa pot -0.4.
`CC1=C(C(=O)Nc2cc(C)ccc2C)C(c2cccs2)NC(=S)N1` (stereo not given) gave VCAM1 TNFa pot 51.6* and VCAM1 pot conf -11.3.
Cc1ccc(OCc2nnc(SCC(=O)N3CCOCC3)n2C)cc1 was read as VCAM1 TNFa pot -14.9.
COC(=O)c1ccc(Oc2nc(NC(C)C)nc(N(C)C)n2)cc1 was read as VCAM1 TNFa pot 27.3.
For COCCn1c(SCC(=O)Nc2nnc(C)s2)nnc1-c1c[nH]c2ccccc12 the results were VCAM1 TNFa pot 5.2.
For COc1ccc(-c2onc3ccc(Cl)cc23)cc1 the results were VCAM1 TNFa pot -9.7.
O=c1[nH]c2cc3c(cc2cc1C(c1nnnn1C1CCCCC1)N1CCSCC1)OCCO3 (stereo not given) was read as VCAM1 TNFa pot 5.6.
COC(=O)CSc1nnc(C)n1-c1cccc(C#N)c1 was read as VCAM1 TNFa pot -5.9.
For COCCn1c(C23CC4CC(CC(C4)C2)C3)n[nH]c1=S the results were VCAM1 TNFa pot -27.0.
CCN(C(=O)c1cc2cccc(OC)c2oc1=O)C1CCCCC1 was read as VCAM1 TNFa pot 7.9.
O=C(CN1CCC(n2nnc3ccccc32)CC1)Nc1ccc2c(c1)CCC2 was read as VCAM1 TNFa pot inconclusive and VCAM1 pot conf -13.9.

Source: PubChem (Columbia University Molecular Screening Center)
